# Sampled rows, rich in hits. Any-hit rate of the full collection: about 0.51%.
# FMDV RLuc: shows antiviral activity in FMDV Renilla assay; 120,000 compounds, 0.32% hits; Potency, µM (doses to about 57.5 µM), for the others: at the highest dose activity change, negative = inhibition, actives largely listed as inhibitors; AID 1745857; FMDV replicon cells, Renilla luciferase signal; also: nearly all actives have a fitted effect of over 55% in size
# FMDV FLuc: shows antiviral activity against foot and mouth disease virus; 120,000 compounds, 0.23% hits; FMDV antiviral cell assay, firefly luciferase signal; Potency, µM (titrated, usually from 57.5 µM), inactives show at the highest dose activity change, negative = inhibition, hits mostly inhibitors; also: nearly all actives have a fitted effect of over 60% in size
# * = called active by the depositor; ? = inconclusive; ! = repeats disagree; [ ] = dose if it differs, or a comment. Calls follow the shape of the full dose curve. % is scaled to controls: 0 for no effect and ±100 for the full control effect; potency is read from the fitted curve at half-maximal effect.
SMILES,FMDV RLuc,FMDV FLuc
COc1cc(C=C2CCC/C(=C\c3ccc(O)c(OC)c3)C2=O)ccc1O,?,22µM*
CCCCCc1ccc(OC(=O)c2ccc(Cl)cc2)cc1,-7%,2%
Cc1ccc(-c2nc(C#N)c(N3CCOCC3)o2)cc1,-7%,27%
Cc1ccc(C(=O)Nc2cc3c(cc2SCc2ccco2)n(C)c(=O)n3C)cc1,3%,0%
COc1cccc(N2CCN(c3ncc4c(n3)CCN(Cc3ccc(Br)cc3)C4)CC2)c1,4µM*,7.1µM*
CC(=O)c1ccc(C(=O)N(C)Cc2ccc(F)cc2)s1,15%,0%
Cc1ccc(CCNc2ncnc3onc(C)c23)cc1,1.6µM*,1.8µM*
CC(=O)n1nc(NCc2c(F)cccc2Cl)nc1NCc1c(F)cccc1Cl,74%,3%
c1ccc(OCCCN2CCC(c3nc4ccccc4s3)CC2)cc1,4%,0%
COc1ccccc1N1CCN(C(=O)C2CCCN(S(=O)(=O)c3ccc4c(c3)CCCN4C(C)=O)C2)CC1 (stereo not drawn),25µM*,?
Cc1ccc(Cl)cc1N1CCN(C(=O)C2CCN(c3nnc(-n4c(C)ccc4C)s3)CC2)CC1,?,10µM*
COc1cccc(C(=O)Nc2c(C(=O)N3CCN(Cc4ccccc4)CC3)oc3ccccc23)c1,22%,-3%
CCOc1ccc2nc(NC(=O)CS(=O)(=O)c3ccc(Cl)cc3)sc2c1,?,8.9µM*
Cc1ccc(NC(=O)C2CCCCC2)cc1,1%,197%
Cc1ccccc1NC(=O)Cn1nnc(C(=O)NCc2cccs2)c1N,56%,100%
CCCOc1ccc(C(=O)C(CCC(CNC(C)(C)C)C(=O)c2ccc(OCCC)cc2)CNC(C)(C)C)cc1 (stereo not drawn),28µM*,?
COc1ccc(C2CC(=O)Nc3cc4c(cc32)OCO4)c(OC)c1 (stereo not drawn),-7%,16%
CCOc1ccccc1NC(=O)NCc1ccc2c(c1)CCN2C(=O)c1ccccc1,7.1µM*,8.9µM*
CCC1CN(C(=O)N2CCC(C(=O)N3CCN(c4cccc(C)c4C)CC3)CC2)c2ccccc2O1 (stereo not drawn),28µM*,?
COc1ccc(NC(=O)c2c(NCc3cccs3)sc3c2CCCCC3)c(OC)c1,170%,-6%
COc1ccc(CNC(=O)Cn2c(=O)c(CNc3ccc(C)cc3)cc3cc4c(cc32)OCCO4)cc1,5%,83%
Cc1cccc(N2CCN(C(=O)CCCCn3c(=O)[nH]c4ccsc4c3=O)CC2)c1C,-28%,14µM*
CCN(CC)C(=S)SC(C(=O)c1ccccc1)c1ccccc1 (stereo not drawn),12%,9%
COc1ccc(Oc2c(C)oc3cc(OS(C)(=O)=O)ccc3c2=O)cc1,?,13µM*
Cc1cc(C(=O)Cn2cnc3c2c(=O)n(C)c(=O)n3C)c(C)n1C,42%,0%
SMILES,FMDV RLuc,FMDV FLuc
Cc1ccc2c(CN3CCN(C(=O)c4cccc(F)c4)CC3)cc(=O)oc2c1,1%,17%
CCCCOC(=O)c1ccc(NC(=O)c2cc(=O)c3ccccc3o2)cc1,-5%,-19%
CC(c1ccc(Cl)cc1)N(C)C(=O)CCc1ncc(-c2ccc(Cl)cc2)o1 (stereo not drawn),-27%,-10%
COc1ccc(CCNc2oc(COc3ccc(Cl)cc3)nc2C#N)cc1OC,?,28µM*
CN(C)C(=O)C1CN(C(=O)c2nn(Cc3ccccc3)c(=O)c3ccccc23)c2ccccc2O1 (stereo not drawn),64%,7%
O=C(OCC(=O)N1CCCCC1)c1ccc2c(c1)S(=O)(=O)c1ccccc1C2=O,4%,-3%
O=C(c1n[nH]c(=O)c2ccccc12)N1CCN(CC(F)(F)F)CC1,17%,38%
Cc1ccc2nc(-c3ccc(N)cc3)cc(C(=O)O)c2c1,0%,0%
O=C(Nc1ccc(Oc2ccccc2)cc1)c1cc(=O)[nH]c2ccccc12,19%,15%
O=C(O)CNC(=O)c1cc(-c2ccccn2)nc2ccccc12,-9%,-4%
CC(C)NC(=O)/C(C#N)=C\c1cccc(/C=C(/C#N)C(=O)NC(C)C)c1,-34%,28µM*
O=C(O)C1(c2ccc(Br)cc2)CCCCC1,0%,0%
CC(C)(C)c1ccc(NC(=O)c2ccc(CN3CCCC3=O)cc2)cc1,22µM*,?
COc1ccc(-c2c(C)c3cc(OS(=O)(=O)c4ccc(C)cc4)ccc3oc2=O)cc1,?,-31%
Cn1c(=O)c2c(nc(N(CCO)CCO)n2Cc2ccccc2)n(C)c1=O,1%,2%
COc1nc(C(=O)NCC(C)N(C)C)cc2ccccc12 (stereo not drawn),-15%,-14%
COc1ccccc1NC(=O)CSc1nc2ccsc2c(=O)n1C,22µM*,22µM*
CSc1ccccc1NC(=O)c1cc(F)c(F)cc1Cl,18%,17%
O=C1CC(c2ccc(Cl)cc2)CC2=C1C=Nc1ccccc1N2 (stereo not drawn),-9%,0%
COc1nc(C(=O)NC2(c3ccccc3)CCC2)cc2ccccc12,4.5µM*,?
NC(=O)c1c(NC(=O)CN2CCN(C(=O)C3CCCO3)CC2)sc2c1CCC2 (stereo not drawn),-2%,1%
COc1ccc(-c2nc(SCc3cc(=O)c4cccc(Cl)c4[nH]3)n[nH]2)cc1,11µM*,?
CSc1ccc(NC(=O)c2ccc3c(c2)NC(=O)CCS3)cc1,10µM*,?
O=C(Nc1cccc(Cl)c1)c1nn(Cc2ccccc2)c(=O)c2ccccc12,-5%,2%
CCN(C(=O)Cn1nc(-c2ccc(F)cc2)ccc1=O)c1cccc(C)c1,-11%,7%
SMILES,FMDV RLuc,FMDV FLuc
Cc1ccc(/C=C(/C#N)C(=O)Nc2cccc3ncccc23)cc1,17%,2%
CSc1ncc(Cl)c(C(=O)N(Cc2ccc(C)cc2)C2CCS(=O)(=O)C2)n1 (stereo not drawn),19%,-14%
CCn1c2ccccc2c2cc(CNCC3CCNCC3)ccc21,28µM*,?
CCOc1c(Br)cc(/C=C(/C#N)C(=O)OCCOC)cc1OC,-4%[1.06 µM],7%
CCS(=O)(=O)N1CCc2cc(C(=O)Nc3ccc(C)c(Cl)c3)ccc21,22%,96%
CCn1c(C)c(/C=C/c2cc[n+](C)cc2)c2ccccc21,14µM*,?
COc1ccc(CCNCc2ccc(Cl)cc2)cc1,8.9µM*,2%
COc1ccc2c(c1)c(C(C(=O)O)N1CCN(CCC#N)CC1)cn2CC(=O)O (stereo not drawn),-3%,1%
Cc1cc(C(C#N)c2ccc(Cl)cc2)c(Cl)cc1NC(=O)CCc1ccccc1 (stereo not drawn),2%,1%
CC(=O)N1CCN(Cc2coc(-c3ccc(Cl)cc3)n2)CC1,?,12%
O=C(NCCCN1CCCC1=O)c1nc(-c2ccc3[nH]ccc3c2)no1,26%,166%
CCNc1cc(C)nc(Nc2ccc(NC(=O)c3ccccc3F)cc2)n1,28µM*,?
Cc1ccc2oc(C(=O)N3CCC(c4nc5ccccc5s4)CC3)c(C)c2c1,-16%,-6%
Cc1cc(Cl)nc2c(C)c(Cl)ccc12,12%,0%
COc1ccc2oc(=O)cc(CN(C)Cc3ccc(C)cc3)c2c1,35µM*,?
O=C(Oc1ccc(F)cc1)c1ccc(-c2nc3ccccc3s2)s1,8%,10µM*
CCNC(=O)NC(=O)C(C)Oc1ccc(C(=O)c2ccc(Cl)cc2)cc1 (stereo not drawn),?,13µM*
O=C(Nc1ccc(F)c(Cl)c1)c1ccc(-c2ccccc2)cc1,11%,118%
COc1ccc(CNCCc2ccc(Cl)cc2)cc1,-27%,7%
CC1C(=O)CCN(C2CC2)C1C (stereo not drawn),2%,23%
CCCCc1nc(NCc2ccncc2)c(C#N)c2c1CCCC2,0%,?
COc1cc(C=O)ccc1O,2%,-1%

# Screening results: PubChem BioAssay, National Center for Advancing Translational Sciences (NCATS)
